Results reported in PubChem BioAssay (NCI).
About 79,000 compounds went through this panel and 15% of them were active in at least one assay; those are over-represented in the sample as a whole. Active and inactive are the calls of the source. Rule as the data show it: active = growth inhibition above about 70%; inactive = the rest.

Experiment: NCI Yeast Anticancer Drug Screen. Data for the rad52 strain (AID 147);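 also: 0% = growth of vehicle-treated control cultures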
Conditions: S. cerevisiae rad52 mutant growth inhibition; at 100.0 µM; active compounds read high
Method in brief: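 Inhibition of yeast growth, referenced to vehicle controls, was the measured output for a strain with defective DNA damage repair.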
For CC(CN(C)C)C(=O)/C=C/c1ccc(Cl)c(Cl)c1 (stereo unspecified), the growth inhibition was 95% (active).
In the case of CCCCCCNCCCNc1c2cc(OC)ccc2nc2cccc([N+](=O)[O-])c12, the growth inhibition was 97% (active).
With NC(=S)N1N=C2c3ccccc3CC[C@H]2[C@@H]1c1ccc(Cl)cc1 the growth inhibition was 88% (active).
In the case of C/C(=N/NC(=S)Nc1ccccc1C)c1ccccn1, the growth inhibition was 7% (inactive).
With O=C1/C(=C/c2ccc(Cl)c(Cl)c2)CNC/C1=C\c1ccc(Cl)c(Cl)c1 the growth inhibition was 93% (active).
With CC(C)OP(=O)(OC(C)C)C(=NCCO)NNc1ccc([N+](=O)[O-])cc1 the growth inhibition was 79% (active).
For N#CCC(=O)N/N=C(\c1ccccc1)C(c1ccccc1)C1(O)C(=O)Nc2c(Cl)ccc(Cl)c21 (stereo unspecified), the growth inhibition was 11% (inactive).
In the case of CC(C)(CN1CCCCC1)C(=O)CC(SCCS(=O)(=O)O)c1ccccc1 (stereo unspecified), the growth inhibition was 18% (inactive).
In the case of COC1=CCC23C(=O)C=CC(=O)C2(C1)C(=O)c1ccccc1C3=O (stereo unspecified), the growth inhibition was 89% (active).
With CCCCN(CCCC)c1ccc(N=Nc2ccc(S(=O)(=O)O)cc2)cc1 the growth inhibition was 90% (active).
With c1ccc2nc3c(nc2c1)sc1ccccc13 the growth inhibition was 86% (active).
In the case of O=C1c2ccccc2-c2ccc(N=Cc3ccccc3)cc21, the growth inhibition was 96% (active).
For CNC(=S)N/N=C(/C)CCC/C(C)=N/NC(=S)NC, the growth inhibition was 68% (inactive).
In the case of Nc1ccc(/C=C/c2ccc3cccnc3c2)cc1, the growth inhibition was 29% (inactive).
In the case of COc1ccc2c3c1OC(C)C31CC(=O)CCC1CC2 (stereo unspecified), the growth inhibition was 15% (inactive).
For CCOC(=O)Nc1ccc(C)c(NC(=O)OCC)c1, the growth inhibition was 23% (inactive).
With CCN(CC)CCNc1ccc2nc(C)n3c4ccc(OC)cc4c(=O)c1c23 the growth inhibition was 83% (active).
With C[N+](C)([O-])CCCNc1c2ccccc2nc2cccc([N+](=O)[O-])c12 the growth inhibition was 96% (active).
With O=C(c1cc(=O)c2ccc(O)cc2o1)c1ccc(Cl)cc1Cl the growth inhibition was 92% (active).
For CCCNC(=O)OCc1c(COC(=O)NCCC)c(-c2ccc(Cl)c(Cl)c2)n2c1CCC2, the growth inhibition was 58% (inactive).
With O=C(Cc1ccccc1)NN1C(=O)C(Cl)C1c1cc(Br)cc(Br)c1O (stereo unspecified) the growth inhibition was 88% (active).
For CCOC(=O)C(Cc1c2ccccc2cc2ccccc12)(NC(C)=O)C(=O)OCC, the growth inhibition was 0% (inactive).
With O=[N+]([O-])/C=C/c1cc2ccc3ccccc3c2[nH]1 the growth inhibition was 88% (active).
In the case of Fc1ccc(Nc2ccc3ccccc3c2)cc1, the growth inhibition was 78% (active).
With O=S1(=O)CCC2=CC(C(F)(F)F)=CC(C(F)(F)F)=CN21 the growth inhibition was 98% (active).
In the case of O=C(Cc1ccccc1)NNc1nc(NNC(=O)c2ccncc2)nc(Nc2ccc([N+](=O)[O-])cc2)n1, the growth inhibition was 54% (inactive).
In the case of CCCCS/C(=C(/C#N)C(N)=O)c1cc2c([nH]1)CCCC2, the growth inhibition was 72% (active).
In the case of O=C(O)c1ccccc1C(=O)OC1CCc2ccccc2C1 (stereo unspecified), the growth inhibition was 46% (inactive).
With CCOC(=O)/C(=C\c1cccc(C)c1)C(C)=O the growth inhibition was 99% (active).
For NC(=S)N/N=C1\c2ccccc2CCC1CCC1(O)CCc2ccccc2C1=O (stereo unspecified), the growth inhibition was 85% (active).
With Cc1cccc2c(Cl)c3cccc(C)c3nc12 the growth inhibition was 65% (inactive).
With CC(C)OC(=O)NNc1c(Cl)cc(Cl)cc1Cl the growth inhibition was 5% (inactive).
In the case of Nc1ccc2c(c1)C(=O)c1c(F)cccc1-2, the growth inhibition was 97% (active).
For N#CSCC1COc2ccccc2O1 (stereo unspecified), the growth inhibition was 98% (active).
With Cc1ccc(S(=O)(=O)NC(=O)C2C(=O)CC3(CCCCC3)CC2=O)cc1 the growth inhibition was 36% (inactive).
In the case of CC1=NN(C(=O)c2ccccc2O)C(=O)/C1=C/c1ccco1, the growth inhibition was 96% (active).
